Compounds without any hit were thinned out: in the full panel of roughly 79,000, 15% have a hit. Calls of active or inactive are those of the source. Cut-off read from the data, not from the text of the source: active = growth inhibition above about 70%; inactive = the rest.
Key:
[1] = NCI Yeast Anticancer Drug Screen. Data for the rad52 strain (AID 147);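 note: 0% = growth of vehicle-treated control cultures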; details: S. cerevisiae rad52 mutant growth inhibition, hits give high values
Procedure, shortened: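 Measured: yeast growth inhibition. System: strain with a defined DNA damage repair alteration. Reference: vehicle-treated control cultures.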

[2] = NCI Yeast Anticancer Drug Screen. Data for the wt1 strain (AID 149);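 note: 0% = growth of vehicle-treated wt1 cultures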; details: S. cerevisiae wt1 strain (SPY 50644) growth inhibition, hits give high values
Procedure, shortened: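 wt1 yeast, compound-treated; % growth inhibition vs vehicle control.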

[3] = NCI Yeast Anticancer Drug Screen. Data for the rad50EPP+ strain (AID 151);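 note: 0% = growth of vehicle-treated control cultures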; details: S. cerevisiae rad50 mutant strain, hits give high values
Procedure, shortened: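 One strain with a rad50 alteration (rad50EPP+) was compound-treated, its growth then compared to that of vehicle controls.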

[4] = NCI Yeast Anticancer Drug Screen. Data for the mgt1 strain (AID 153); details: S. cerevisiae mgt1 mutant growth inhibition, hits give high values
Procedure, shortened: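 After exposure of the mgt1 yeast mutant to compound, growth was measured and reported as inhibition compared with vehicle controls.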

[5] = NCI Yeast Anticancer Drug Screen. Data for the rad50 strain (AID 155);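 note: 0% = growth of vehicle-only cultures of the same strain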; details: S. cerevisiae rad50 strain growth inhibition, hits give high values
Procedure, shortened: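 Genetically altered yeast (DNA repair pathway); compound treatment; growth inhibition vs vehicle ctrl.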

[6] = NCI Yeast Anticancer Drug Screen. Data for the mec2-1 strain (AID 157); details: S. cerevisiae mec2-1 strain, hits give high values
Procedure, shortened: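 Test agents were screened against the mec2-1 yeast strain, with defined DNA repair or cell cycle alteration. Growth was scored as inhibition against vehicle-only controls.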

[7] = NCI Yeast Anticancer Drug Screen. Data for the rad14 strain (AID 159);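 note: 0% = growth of vehicle-treated control cultures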; details: S. cerevisiae rad14 strain growth inhibition, hits give high values
Procedure, shortened: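 Test compounds were applied to a repair-deficient yeast strain. Its growth was then compared with that of cultures given vehicle alone, and inhibition was expressed relative to those controls.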

[8] = NCI Yeast Anticancer Drug Screen. Data for the sgs1 mgt1 strain (AID 161);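 note: 0% = growth of cultures given vehicle only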; details: S. cerevisiae sgs1 mgt1 strain, hits give high values
Procedure, shortened: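 Test agents were incubated with a DNA-repair-mutant yeast strain. Growth was then read and compared against vehicle-treated controls.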

[9] = NCI Yeast Anticancer Drug Screen. Data for the CLN2oe strain (AID 163);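 note: 0% = growth of vehicle-only control cultures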; details: S. cerevisiae CLN2oe strain, hits give high values
Procedure, shortened: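 Here, growth inhibition in a cell-cycle-altered yeast strain after compound exposure was quantified against vehicle control growth.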

[10] = NCI Yeast Anticancer Drug Screen. Data for the cln2 rad14 strain (AID 165);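 note: 0% = growth equal to vehicle treated cultures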; details: S. cerevisiae cln2 rad14 strain, hits give high values
Procedure, shortened: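 Growth of compound-exposed yeast (cln2 rad14 genotype) measured and expressed as inhibition relative to vehicle.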

[11] = NCI Yeast Anticancer Drug Screen. Data for the wt2 strain (AID 169);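 note: 0% = growth of vehicle-treated yeast cultures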; details: S. cerevisiae wt2 strain growth inhibition, hits give high values
Procedure, shortened: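 Genetically defined yeast strains from a DNA-repair/cell-cycle panel were used. Compound-exposed yeast growth was measured, and the inhibition was calculated relative to vehicle treatment.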

[12] = NCI Yeast Anticancer Drug Screen. Data for the mlh1 strain (AID 171);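 note: 0% = growth of vehicle-treated control cultures of the same strain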; details: S. cerevisiae mlh1 strain growth inhibition, hits give high values
Procedure, shortened: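 Here the genetically defined yeast mutant is grown with each compound, and the extent to which its growth falls below that of vehicle-exposed cells is reported.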

[13] = NCI Yeast Anticancer Drug Screen. Data for the sgs1 strain (AID 173);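 note: 0% = growth of vehicle-only control cultures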; details: S. cerevisiae sgs1 mutant, hits give high values
Procedure, shortened: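 Relative growth inhibition, referenced to vehicle, was determined in a yeast strain with a defined alteration affecting DNA damage repair or cell cycle control after compound exposure.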

[14] = NCI Yeast Anticancer Drug Screen. Data for the mlh1 rad18 strain (AID 175); details: S. cerevisiae mlh1 rad18 strain growth inhibition, hits give high values
Procedure, shortened: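 In this whole-cell yeast screen, a strain with altered DNA damage repair is challenged with compound, and its growth is measured against matched vehicle-treated controls.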

[15] = NCI Yeast Anticancer Drug Screen. Data for the rad18 strain (AID 177); details: S. cerevisiae rad18 mutant growth inhibition, hits give high values
Procedure, shortened: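 Screen uses a yeast strain with a defined lesion in DNA damage repair; compound effect is read as loss of growth compared to untreated vehicle cultures.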

[16] = at 5.0 µM (retest, dose inferred, filed as 0.5)
[17] = at 50.0 µM (retest, dose inferred, filed as 5.0)

Measured: growth inhibition

CC(C)=CCc1c2c(c(O)c3c(=O)c(-c4ccc(O)c(O)c4)coc13)C=CC(C)(C)O2
inactive: [1]; at 1.2 µM -32% | [1]; at 3.7 µM -19% | [2]; at 1.2 µM -20% | [2]; at 3.7 µM -32% | [3]; at 1.2 µM -63% | [3]; at 3.7 µM -42% | [3]; at 11.0 µM -21% | [3]; at 33.0 µM -8% | [3]; at 100.0 µM -31% | [4]; at 1.2 µM -55% | [4]; at 3.7 µM -33% | [5]; at 1.2 µM -36% | [5]; at 3.7 µM -17% | [5]; [16] -3% | [6]; at 1.2 µM -89% | [6]; at 3.7 µM -93% | [6]; [16] 30% | [7]; at 1.2 µM -72% | [7]; at 3.7 µM -68% | [8]; [16] 18% | [9]; at 1.2 µM -32% | [9]; at 3.7 µM -5% | [10]; [16] 23% | [11]; at 1.2 µM -50% | [11]; at 3.7 µM -52% | [12]; at 1.2 µM 5% | [12]; at 3.7 µM 14% | [13]; at 1.2 µM -46% | [13]; at 3.7 µM -36% | [14]; [16] 43% | [15]; at 1.2 µM -24% | [15]; at 3.7 µM -4%
active: [1]; at 11.0 µM 96% | [1]; at 33.0 µM 93% | [1]; at 100.0 µM 87% | [2]; at 11.0 µM 79% | [2]; at 33.0 µM 93% | [2]; at 100.0 µM 89% | [4]; at 11.0 µM 94% | [4]; at 33.0 µM 92% | [4]; at 100.0 µM 87% | [5]; at 11.0 µM 93% | [5]; at 33.0 µM 93% | [5]; [17] 91% | [5]; at 50.0 µM 84.8% | [5]; at 100.0 µM 88% | [6]; at 11.0 µM 87% | [6]; at 33.0 µM 91% | [6]; [17] 93% | [6]; at 50.0 µM 88% | [6]; at 100.0 µM 85% | [7]; at 11.0 µM 91% | [7]; at 33.0 µM 91% | [7]; at 100.0 µM 87% | [8]; [17] 93% | [8]; at 50.0 µM 87.5% | [9]; at 11.0 µM 95% | [9]; at 33.0 µM 91% | [9]; at 100.0 µM 81% | [10]; [17] 92% | [10]; at 50.0 µM 83.5% | [11]; at 11.0 µM 77% | [11]; at 33.0 µM 92% | [11]; at 100.0 µM 87% | [12]; at 11.0 µM 90% | [12]; at 33.0 µM 93% | [12]; at 100.0 µM 86% | [13]; at 11.0 µM 91% | [13]; at 33.0 µM 91% | [13]; at 100.0 µM 85% | [14]; [17] 90% | [14]; at 50.0 µM 85.1% | [15]; at 11.0 µM 94% | [15]; at 33.0 µM 93% | [15]; at 100.0 µM 89%
